Reference: ChEMBL document CHEMBL1961873, “Compounds: GSK PKIS; Assays: Nanosyn kinase panel” (2012)
Several values for one entry are separate records, joined by “and”; a condition that tells them apart may be missing. Identical values can stand only once.

molecular target: Tyrosine-protein kinase JAK1 (Homo sapiens) (UniProt P23458); conditions: at 0.1 µM
Sequence (P23458 whole entry): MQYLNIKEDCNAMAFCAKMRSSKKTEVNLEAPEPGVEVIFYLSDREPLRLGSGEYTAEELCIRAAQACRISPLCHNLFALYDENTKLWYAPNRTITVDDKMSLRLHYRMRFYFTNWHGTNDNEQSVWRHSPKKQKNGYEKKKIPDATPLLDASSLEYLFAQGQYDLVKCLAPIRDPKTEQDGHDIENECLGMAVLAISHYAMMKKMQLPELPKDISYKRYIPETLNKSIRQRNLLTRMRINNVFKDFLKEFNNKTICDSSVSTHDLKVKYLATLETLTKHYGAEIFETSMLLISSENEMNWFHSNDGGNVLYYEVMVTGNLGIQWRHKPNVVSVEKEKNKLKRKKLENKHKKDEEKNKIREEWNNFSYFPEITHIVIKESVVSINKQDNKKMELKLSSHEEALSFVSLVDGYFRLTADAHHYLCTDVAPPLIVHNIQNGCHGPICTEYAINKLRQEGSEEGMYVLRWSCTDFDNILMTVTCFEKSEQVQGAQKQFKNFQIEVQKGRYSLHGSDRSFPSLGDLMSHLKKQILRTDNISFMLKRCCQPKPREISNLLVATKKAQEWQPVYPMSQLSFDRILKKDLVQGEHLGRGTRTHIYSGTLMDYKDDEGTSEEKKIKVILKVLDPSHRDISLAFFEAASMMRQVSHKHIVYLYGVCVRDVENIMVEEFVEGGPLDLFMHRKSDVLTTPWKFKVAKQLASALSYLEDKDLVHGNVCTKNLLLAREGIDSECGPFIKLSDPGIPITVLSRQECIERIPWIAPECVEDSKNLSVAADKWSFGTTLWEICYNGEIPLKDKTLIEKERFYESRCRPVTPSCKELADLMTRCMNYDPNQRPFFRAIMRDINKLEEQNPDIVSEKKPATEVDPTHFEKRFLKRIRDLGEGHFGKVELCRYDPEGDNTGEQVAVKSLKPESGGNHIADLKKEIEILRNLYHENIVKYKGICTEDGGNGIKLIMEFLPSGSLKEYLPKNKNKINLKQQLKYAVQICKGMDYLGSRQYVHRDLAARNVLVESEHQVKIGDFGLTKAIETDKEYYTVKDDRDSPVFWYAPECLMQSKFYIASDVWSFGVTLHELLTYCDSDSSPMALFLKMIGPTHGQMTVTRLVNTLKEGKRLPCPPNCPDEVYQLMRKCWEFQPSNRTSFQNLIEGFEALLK

Compound | inhibition
CN1CCN(Cc2ccc(-c3cc4ncnc(Nc5ccc(OCc6cccc(F)c6)c(Cl)c5)c4s3)o2)CC1 | 1.06% and 6.88%
Cc1nnc(-c2cccc(-c3ccc(C(=O)NCC4CC4)cc3)c2)o1 | 2.76%
CCn1c(-c2nonc2N)nc2cncc(C(=O)NCCNC)c21 | 0.48%
COc1c(C(N)=O)cc(-c2ccc(Cl)cc2)cc1-c1ccc(S(N)(=O)=O)cc1 | 1.1%
COc1cc(N2CCN(C(C)C)CC2)ccc1Nc1nc(Nc2cccc3ncccc23)c2cc[nH]c2n1 | -1.68%
CS(=O)(=O)CCNCc1ccc(-c2ccc3ncnc(Nc4ccc(OCc5ccccc5)cc4)c3c2)o1 | 6.4%
Cc1c2ccc(N(C)c3ccnc(Nc4cccc(S(N)(=O)=O)c4)n3)cc2nn1C | 1.56%
N#Cc1cccc(Nc2ncc(-c3ccccc3)o2)c1 | 0.52%
FC(F)(F)CNc1nccc(-c2cnn3ncccc23)n1 | 1.9%
c1cnn2ncc(-c3ccnc(NCCCN4CCOCC4)n3)c2c1 | 2.8%
Cc1cc(O)cc(C)c1/C=C/c1cncc(C(N)=O)c1 | -0.72%
NC(=O)c1ccc2c(-c3ccnc(NCCCO)n3)c(-c3ccc(F)cc3)nn2c1 | 0.15%
Fc1cccc(COc2ccc(Nc3ncncc3C#Cc3ccccc3)cc2Cl)c1 | 2.37%
CCCNc1cccc(-n2ncc3c(N/N=C/c4ccncc4)ncnc32)c1 | 6.59%
COc1cccc(Nc2nccc(-c3cnn4ncccc34)n2)c1 | -0.13%
Cc1cc(O)cc(C)c1/C=C/c1cncc(C(=O)OC(C)(C)C)c1 | 1.99%

Compound | inhibition
CS(=O)(=O)Nc1ccc(-c2ccc3c(NC(=O)C4CC4)n[nH]c3c2)cc1 | 2.35%
COC(=O)Nc1nc2cc(Oc3ccc(NC(=O)Nc4ccccc4)cc3)ccc2[nH]1 | 3.81%
CN1CCC(n2cnc(-c3ccc(F)cc3)c2-c2ccnc(NCCO)n2)CC1 | 4.93%
CC1=C(C(=O)Nc2ccc3[nH]ncc3c2)C(c2ccc(F)cc2)N=C(c2ccc(C(F)(F)F)nc2)N1 (configuration not stated) | 1.34%
NS(=O)(=O)c1cccc(N/C=C2\C(=O)Nc3ccccc32)c1 | 2.83%
O=C(O[C@H]1CN[C@H](C#Cc2cc3ncnc(Nc4ccc5c(ccn5Cc5cc(F)ccc5F)c4)c3s2)C1)N1CCOCC1 | 5.05%
CC1(C)CC(n2cnc(-c3ccc(F)cc3)c2-c2ccnc(N)n2)CC(C)(C)N1 | -2.83%
c1ccc(-c2n[nH]cc2-c2ccnc(-c3ccc(OCCn4ccnc4)cc3)c2)nc1 | 0.34%
CCN1CCC(C(=O)Nc2n[nH]c3nnc(-c4cccc(F)c4F)cc23)CC1 | 1.68%
CS(=O)(=O)CCNCc1ccoc1-c1ccc2ncnc(Nc3ccc(OCc4ccccc4)cc3)c2c1 | -1.22%
COc1cc2c(cc1Nc1nc(Nc3cccc(F)c3C(N)=O)c3cc[nH]c3n1)N(C(=O)CN1CCN(C(C)C)CC1)CC2 | -0.19%
O=C(Nc1n[nH]c2nnc(-c3cccnc3)cc12)C1CC1 | 1.49%
COc1cccc(-n2ncc3c(N/N=C/c4ccc(C(=O)NCCN(C)C)cc4)ncnc32)c1 | 4.89%
CN1CCC(C(=O)Nc2n[nH]c3nc(-c4ccc(O)cc4)c(Br)cc23)CC1 | 2.37% and 1.02%
O=C(O[C@H]1CN[C@H](C#Cc2cc3ncnc(Nc4ccc5c(cnn5Cc5ccccc5)c4)c3s2)C1)N1CCOCC1 | 0.1%

molecular target: Tyrosine-protein kinase JAK1 (Homo sapiens) (UniProt P23458); conditions: at 1 µM

Compound | inhibition
CN1CCN(Cc2ccc(-c3cc4ncnc(Nc5ccc(OCc6cccc(F)c6)c(Cl)c5)c4s3)o2)CC1 | 3.27% and 18.5%
Cc1nnc(-c2cccc(-c3ccc(C(=O)NCC4CC4)cc3)c2)o1 | 9.78%
CCn1c(-c2nonc2N)nc2cncc(C(=O)NCCNC)c21 | 2.04%
COc1c(C(N)=O)cc(-c2ccc(Cl)cc2)cc1-c1ccc(S(N)(=O)=O)cc1 | 3.15%
COc1cc(N2CCN(C(C)C)CC2)ccc1Nc1nc(Nc2cccc3ncccc23)c2cc[nH]c2n1 | -0.17%
CS(=O)(=O)CCNCc1ccc(-c2ccc3ncnc(Nc4ccc(OCc5ccccc5)cc4)c3c2)o1 | 5.72%
Cc1c2ccc(N(C)c3ccnc(Nc4cccc(S(N)(=O)=O)c4)n3)cc2nn1C | 9.69%
N#Cc1cccc(Nc2ncc(-c3ccccc3)o2)c1 | 10.7%
FC(F)(F)CNc1nccc(-c2cnn3ncccc23)n1 | 2.18%
c1cnn2ncc(-c3ccnc(NCCCN4CCOCC4)n3)c2c1 | 4.8%
Cc1cc(O)cc(C)c1/C=C/c1cncc(C(N)=O)c1 | 2.56%
NC(=O)c1ccc2c(-c3ccnc(NCCCO)n3)c(-c3ccc(F)cc3)nn2c1 | 4.59%
Fc1cccc(COc2ccc(Nc3ncncc3C#Cc3ccccc3)cc2Cl)c1 | 14.7%
CCCNc1cccc(-n2ncc3c(N/N=C/c4ccncc4)ncnc32)c1 | 11.7%
COc1cccc(Nc2nccc(-c3cnn4ncccc34)n2)c1 | 13.2%
Cc1cc(O)cc(C)c1/C=C/c1cncc(C(=O)OC(C)(C)C)c1 | 7.09%

Compound | inhibition
CS(=O)(=O)Nc1ccc(-c2ccc3c(NC(=O)C4CC4)n[nH]c3c2)cc1 | -1.13%
COC(=O)Nc1nc2cc(Oc3ccc(NC(=O)Nc4ccccc4)cc3)ccc2[nH]1 | 9.99%
CN1CCC(n2cnc(-c3ccc(F)cc3)c2-c2ccnc(NCCO)n2)CC1 | 7.32%
CC1=C(C(=O)Nc2ccc3[nH]ncc3c2)C(c2ccc(F)cc2)N=C(c2ccc(C(F)(F)F)nc2)N1 (configuration not stated) | 1.91%
NS(=O)(=O)c1cccc(N/C=C2\C(=O)Nc3ccccc32)c1 | 6.08%
O=C(O[C@H]1CN[C@H](C#Cc2cc3ncnc(Nc4ccc5c(ccn5Cc5cc(F)ccc5F)c4)c3s2)C1)N1CCOCC1 | 1.68%
CC1(C)CC(n2cnc(-c3ccc(F)cc3)c2-c2ccnc(N)n2)CC(C)(C)N1 | 1.68%
c1ccc(-c2n[nH]cc2-c2ccnc(-c3ccc(OCCn4ccnc4)cc3)c2)nc1 | 6.98%
CCN1CCC(C(=O)Nc2n[nH]c3nnc(-c4cccc(F)c4F)cc23)CC1 | -1.21%
CS(=O)(=O)CCNCc1ccoc1-c1ccc2ncnc(Nc3ccc(OCc4ccccc4)cc3)c2c1 | -0.53%
COc1cc2c(cc1Nc1nc(Nc3cccc(F)c3C(N)=O)c3cc[nH]c3n1)N(C(=O)CN1CCN(C(C)C)CC1)CC2 | -3.81%
O=C(Nc1n[nH]c2nnc(-c3cccnc3)cc12)C1CC1 | 2.85%
COc1cccc(-n2ncc3c(N/N=C/c4ccc(C(=O)NCCN(C)C)cc4)ncnc32)c1 | 18.1%
CN1CCC(C(=O)Nc2n[nH]c3nc(-c4ccc(O)cc4)c(Br)cc23)CC1 | 19.7% and 3.43%
O=C(O[C@H]1CN[C@H](C#Cc2cc3ncnc(Nc4ccc5c(cnn5Cc5ccccc5)c4)c3s2)C1)N1CCOCC1 | 3.26%
